Measured values published in PubChem BioAssay AID1159580 (chemical genetic matrix, 2015).
Out of some 5,500 compounds screened, about 2,000 (36%) were called active. Another 18% or so got no clear call; they are omitted. Rule as the data show it: active = normalized growth mostly below about 0.91 (no sharp cut-off); inconclusive = no clear call, values can overlap the other calls; inactive = mostly above about 0.92. This is one part of the list.

Assay: chemical genetic growth profiling, strain panel (AID 1159580);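 also: tested at 20 µM; growth read once vehicle control cultures reached saturation at 30 °C; 1 = growth at the plate median or of vehicle wells; lower values mean less growth of the strain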
Details: growth OD

Measured: normalized growth

O=C(Cn1ccnc1[N+](=O)[O-])NCCO
inactive: S. cerevisiae deletion strains, locus YJR075W, strain HOC1, active compounds read low 1 | S. cerevisiae deletion strains, locus YKL009W, strain mrt4, active compounds read low 1.03 | S. cerevisiae deletion strains, locus YKL068W, active compounds read low 1.02 | S. cerevisiae deletion strains, locus YKL085W, strain MDH1 (second series), active compounds read low 1.03 | S. cerevisiae deletion strains, locus YKL085W, strain MDH1, active compounds read low 1.03 | S. cerevisiae deletion strains, locus YKL160W, strain elf1, active compounds read low 1.02 | S. cerevisiae deletion strains, locus YKL190W, strain CNB1, active compounds read low 1.01 | S. cerevisiae deletion strains, locus YKR001C, strain vps1, active compounds read low 1.01 | S. cerevisiae deletion strains, locus YKR026C, strain gcn3, active compounds read low 1.01 | S. cerevisiae deletion strains, locus YKR091W, strain srl3, active compounds read low 1.01 | S. cerevisiae deletion strains, locus YLL001W, strain dnm1, active compounds read low 1.01 | S. cerevisiae deletion strains, locus YLL026W, active compounds read low 1.01 | S. cerevisiae deletion strains, locus YLL041C, strain sdh2, active compounds read low 1.01 | S. cerevisiae deletion strains, locus YLR027C, strain aat2, active compounds read low 1.01 | S. cerevisiae deletion strains, locus YLR039C, strain RIC1, active compounds read low 1.08 | S. cerevisiae deletion strains, locus YLR058C, strain SHM2, active compounds read low 1.01 | S. cerevisiae deletion strains, locus YLR102C, strain apc9, active compounds read low 1.01 | S. cerevisiae deletion strains, locus YLR113W, strain HOG1, active compounds read low 0.988 | S. cerevisiae deletion strains, locus YLR221C, strain rsa3, active compounds read low 1.02 | S. cerevisiae deletion strains, locus YLR258W, strain gsy2, active compounds read low 1.02 | S. cerevisiae deletion strains, locus YLR262C, strain YPT6 (second series), active compounds read low 1.02 | S. cerevisiae deletion strains, locus YLR262C, strain YPT6, active compounds read low 1.07 | S. cerevisiae deletion strains, locus YLR268W, strain sec22, active compounds read low 0.981 | S. cerevisiae deletion strains, locus YLR320W, strain mms22, active compounds read low 1.03 | S. cerevisiae deletion strains, locus YLR330W, strain CHS5, active compounds read low 1 | S. cerevisiae deletion strains, locus YLR342W, strain FKS1 (second series), active compounds read low 1.08 | S. cerevisiae deletion strains, locus YLR342W, strain FKS1, active compounds read low 1.02 | S. cerevisiae deletion strains, locus YLR357W, strain rsc2, active compounds read low 1.01 | S. cerevisiae deletion strains, locus YLR370C, strain arc18, active compounds read low 1.02 | S. cerevisiae deletion strains, locus YLR371W, strain rom2, active compounds read low 1.01 | S. cerevisiae deletion strains, locus YLR384C, strain iki3, active compounds read low 1.03 | S. cerevisiae deletion strains, locus YLR418C, strain cdc73, active compounds read low 0.95 | S. cerevisiae deletion strains, locus YML016C, strain PPZ1, active compounds read low 1 | S. cerevisiae deletion strains, locus YML032C, strain rad52, active compounds read low 1.02 | S. cerevisiae deletion strains, locus YML120C, strain ndi1, active compounds read low 1 | S. cerevisiae deletion strains, locus YML124C, strain tub3, active compounds read low 1 | S. cerevisiae deletion strains, locus YMR058W, strain fet3, active compounds read low 1.01 | S. cerevisiae deletion strains, locus YMR078C, strain ctf18, active compounds read low 1.01 | S. cerevisiae deletion strains, locus YMR125W, strain sto1, active compounds read low 1.02 | S. cerevisiae deletion strains, locus YMR129W, active compounds read low 1.02 | S. cerevisiae deletion strains, locus YMR205C, strain PFK2, active compounds read low 1.03 | S. cerevisiae deletion strains, locus YMR223W, strain ubp8, active compounds read low 1.02 | S. cerevisiae deletion strains, locus YMR231W, strain pep5, active compounds read low 1.02 | S. cerevisiae deletion strains, locus YMR263W, strain SAP30, active compounds read low 0.993 | S. cerevisiae deletion strains, locus YMR307W, strain GAS1, active compounds read low 1.04 | S. cerevisiae deletion strains, locus YNL067W, strain RPL9B, active compounds read low 0.988 | S. cerevisiae deletion strains, locus YNL071W, strain lat1, active compounds read low 1 | S. cerevisiae deletion strains, locus YNL128W, strain TEP1, active compounds read low 0.991 | S. cerevisiae deletion strains, locus YNL153C, strain GIM3, active compounds read low 0.97 | S. cerevisiae deletion strains, locus YNL183C, strain NPR1, active compounds read low 0.955 | S. cerevisiae deletion strains, locus YNL209W, strain ssb2, active compounds read low 1.02 | S. cerevisiae deletion strains, locus YNL233W, strain BNI4, active compounds read low 1 | S. cerevisiae deletion strains, locus YNL248C, strain rpa49, active compounds read low 1.01 | S. cerevisiae deletion strains, locus YNL250W, strain rad50, active compounds read low 0.99 | S. cerevisiae deletion strains, locus YNL271C, strain bni1, active compounds read low 0.999 | S. cerevisiae deletion strains, locus YNL298W, strain CLA4, active compounds read low 1.01 | S. cerevisiae deletion strains, locus YNL307C, strain MCK1, active compounds read low 1.03 | S. cerevisiae deletion strains, locus YNL322C, strain KRE1 (second series), active compounds read low 1.02 | S. cerevisiae deletion strains, locus YNL322C, strain KRE1, active compounds read low 1.01 | S. cerevisiae deletion strains, locus YNR049C, strain mso1, active compounds read low 1.01 | S. cerevisiae deletion strains, locus YNR052C, strain pop2, active compounds read low 1.01 | S. cerevisiae deletion strains, locus YOL006C, strain TOP1, active compounds read low 1.06 | S. cerevisiae deletion strains, locus YOL012C, strain htz1 0.906 | S. cerevisiae deletion strains, locus YOL147C, strain pex11, active compounds read low 1.01 | S. cerevisiae deletion strains, locus YOR001W, strain rrp6, active compounds read low 1.02 | S. cerevisiae deletion strains, locus YOR061W, strain CKA2, active compounds read low 1 | S. cerevisiae deletion strains, locus YOR069W, strain VPS5, active compounds read low 1.01 | S. cerevisiae deletion strains, locus YOR070C, strain gyp1, active compounds read low 1.03 | S. cerevisiae deletion strains, locus YOR080W, strain dia2, active compounds read low 1.01 | S. cerevisiae deletion strains, locus YOR083W, strain WHI5, active compounds read low 1.02 | S. cerevisiae deletion strains, locus YOR106W, strain vam3, active compounds read low 1.02 | S. cerevisiae deletion strains, locus YOR136W, strain idh2, active compounds read low 1.01 | S. cerevisiae deletion strains, locus YOR144C, strain elg1, active compounds read low 1.01 | S. cerevisiae deletion strains, locus YOR184W, strain ser1, active compounds read low 1.05 | S. cerevisiae deletion strains, locus YOR231W, strain MKK1, active compounds read low 0.986 | S. cerevisiae deletion strains, locus YOR265W, strain rbl2, active compounds read low 1.03 | S. cerevisiae deletion strains, locus YOR270C, strain vph1, active compounds read low 1.03 | S. cerevisiae deletion strains, locus YOR290C, strain snf2, active compounds read low 1.01 | S. cerevisiae deletion strains, locus YOR316C, strain cot1, active compounds read low 1 | S. cerevisiae deletion strains, locus YPL051W, strain arl3, active compounds read low 1.02 | S. cerevisiae deletion strains, locus YPL055C, strain LGE1, active compounds read low 0.955 | S. cerevisiae deletion strains, locus YPL078C, strain atp4, active compounds read low 1.01 | S. cerevisiae deletion strains, locus YPL106C, strain sse1, active compounds read low 1.02 | S. cerevisiae deletion strains, locus YPL240C, strain hsp82, active compounds read low 1.01 | S. cerevisiae deletion strains, locus YPL241C, strain CIN2, active compounds read low 1.01 | S. cerevisiae deletion strains, locus YPL256C, strain CLN2, active compounds read low 0.977 | S. cerevisiae deletion strains, locus YPR119W, strain clb2, active compounds read low 1.01 | S. cerevisiae deletion strains, locus YPR141C, strain kar3, active compounds read low 1.01 | S. cerevisiae deletion strains, locus YPR163C, strain tif3, active compounds read low 1.01 | S. cerevisiae deletion strains, locus YPR167C, strain met16, active compounds read low 1.02 | S. cerevisiae deletion strains, strain wtn01, active compounds read low 1 | S. cerevisiae strains, strain wild type, active compounds read low 1.01
